Experimental data: PubChem BioAssay (NCI)
About 83,000 compounds went through this panel and 20% of them were active in at least one assay; those are over-represented in the sample as a whole.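 Step 1: grow cells in 96-well plates. Step 2: add test compound at a single concentration. Step 3: incubate 48 h. Step 4: record percent growth.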 Unmarked numbers belong to inactive results. Active and inactive are the calls of the source. Rule for the calls: active = growth percent below 10; inactive = the rest.

How the values were obtained:
Assay in all cases: NCI-60 one-dose screen, 48 h (100 = growth as untreated, 0 = no growth, -100 = all killed)
Conditions in all cases: 10 µM unless noted
NCI-H23 lung = test system: NCI-H23 lung
NCI-H226 lung = test system: NCI-H226 lung
NCI-H322M lung = test system: NCI-H322M lung
HOP-62 NSCLC = test system: HOP-62 NSCLC
NCI-H460 lung = test system: NCI-H460 lung
NCI-H522 lung = test system: NCI-H522 lung
A549/ATCC NSCLC = test system: A549/ATCC NSCLC
786-0 renal = test system: 786-0 renal
COLO 205 colon = test system: COLO 205 colon
DU-145 prostate = test system: DU-145 prostate
K-562 leukemia = test system: K-562 leukemia
MALME-3M melanoma = test system: MALME-3M melanoma
MDA-MB-231 breast = test system: MDA-MB-231 breast
RXF 393 renal = test system: RXF 393 renal
SF-268 CNS = test system: SF-268 CNS
SF-295 CNS = test system: SF-295 CNS
SF-539 CNS = test system: SF-539 CNS
UACC-257 melanoma = test system: UACC-257 melanoma
M14 melanoma = test system: M14 melanoma
HCT-15 colon = test system: HCT-15 colon

| Compound | growth (NCI-H23 lung) | growth (NCI-H226 lung) | growth (NCI-H322M lung) | growth (HOP-62 NSCLC) | growth (NCI-H460 lung) | growth (NCI-H522 lung) | growth (A549/ATCC NSCLC) | growth (786-0 renal) | growth (COLO 205 colon) | growth (DU-145 prostate) | growth (K-562 leukemia) | growth (MALME-3M melanoma) | growth (MDA-MB-231 breast) | growth (RXF 393 renal) | growth (SF-268 CNS) | growth (SF-295 CNS) | growth (SF-539 CNS) | growth (UACC-257 melanoma) | growth (M14 melanoma) | growth (HCT-15 colon) |
| --- | --- | --- | --- | --- | --- | --- | --- | --- | --- | --- | --- | --- | --- | --- | --- | --- | --- | --- | --- | --- |
| CCc1[nH]nc(-c2ccc(OC)cc2)c1-c1ccccc1OCCN(CC)CC | 91.4% | 94.9% | 97.7% | 84.6% | 103% | 114% | 93.2% | 74.7% | 77% | 102% | 88.4% | 95.5% | 99.2% | 79.3% | 89% | 85.7% | 99% | 97.9% | 87.1% | 105% |
| O=C1C(=O)c2ccc(Br)cc2-c2cc(Br)ccc21 | 42% | 88.6% | 91.2% | 76.3% | 78.8% | 0.737% (active) | 89.7% | 50.9% | 119% | 68.4% | 4.69% (active) | 70.4% | -23.4% (active) | 26.1% | 22.4% | 78.1% | 117% | 76.8% | 68% | – |
| COC(=O)CCC1=C(C)/C(=C/c2[nH]c(-c3ccc[nH]3)cc2OC)N=C1C | 8.11% (active) | 23.9% | 26.6% | 3.57% (active) | 6.04% (active) | -66.9% (active) | 13% | 13.1% | 12.1% | 14.2% | -16.4% (active) | -38.1% (active) | -17% (active) | 24.1% | 21.9% | -30% (active) | 18.7% | -16.4% (active) | 4.36% (active) | – |
| CC(=O)n1c2ccccc2c2ccccc21 | 93.7% | 115% | 107% | 93.8% | 117% | 108% | 107% | 90.8% | 148% | 108% | 111% | 126% | 126% | 144% | 115% | 96.7% | 107% | 123% | 103% | 112% |
| COc1ccc(-c2c(-c3cc(OC)c(OC)c(OC)c3)noc2N)cc1 | 31.1% | 16% | 43.2% | 41.4% | 7.26% (active) | -28.9% (active) | 22.3% | 20% | -72% (active) | -3.15% (active) | 11.8% | 67.5% | 17.1% | 26.5% | 23.8% | 8.4% (active) | 19.3% | 77.5% | 15.2% | 28% |
| CSC1=Nc2c(c(C)c(-c3ccccc3)n2CCCN2CCCCC2)C2=NC(=O)C[C@H](C)N12 | 63.1% | 68.9% | 62.1% | 81.6% | 38.3% | 35.5% | 32.2% | 80.1% | -87% (active) | 47.6% | 11.6% | 56.5% | 69.6% | 56.4% | 66.2% | 38.9% | 79% | 41.3% | 59.8% | – |
| COc1cccc2c1C(=O)c1c(O)c3c(c(O)c1C2=O)C[C@@](O)(/C(C)=N/NC(=O)c1cccc([N+](=O)[O-])c1)C[C@@H]3OC1CC(N)C(O)C(C)O1 (some centres undefined) | -33.6% (active) | -67.4% (active) | -3.02% (active) | -23.8% (active) | -38.5% (active) | -61% (active) | -53.4% (active) | -24.6% (active) | -98.1% (active) | -49.7% (active) | -75.7% (active) | -93.6% (active) | -5.42% (active) | -64.9% (active) | -20% (active) | -38.5% (active) | -25.7% (active) | -37.4% (active) | -43.8% (active) | – |
| COc1ccc2c(c1)[nH]c(=O)c1c3cc(OC)c(OC)cc3cn21 | 42.5% | 44.6% | 20.7% | 47.4% | 6.39% (active) | -2.16% (active) | -22.1% (active) | 32.1% | -34.8% (active) | -87.2% (active) | 0.148% (active) | 56.7% | 26.4% | 0.926% (active) | 9.67% (active) | 13.6% | 10.7% | 82.6% | 23.6% | – |
| C=C(C[C@](O)(C(=O)/C=C/c1ccc(Cl)cc1)C(=O)OC)c1ccccc1 | 64.4% | 89.7% | 90.3% | 54% | 88.6% | 66% | 74.4% | 84% | 60.4% | 97.4% | 50.7% | 95.7% | 71% | 52.5% | 87.4% | 98.9% | 75.8% | 91.7% | 84.1% | – |
| C[C@]12CC[C@@H]3c4ccc(O)c([N+](=O)[O-])c4CC[C@H]3[C@@H]1CC[C@@H]2NS(=O)(=O)c1ccc(C(F)(F)F)cc1 | 28% | 53.7% | 54.1% | 56.2% | 10.5% | -67.8% (active) | 19.5% | 43% | 98% | 47.4% | 6.98% (active) | 31% | -9.58% (active) | -1.18% (active) | 36% | 18.7% | 62.4% | 44% | 34.2% | – |
| O=C1Nc2ccccc2C12Nc1cc(Cl)ccc1S2 (centres undefined) | 78.4% | 90.8% | 87.1% | 98.4% | 87.5% | 82.6% | 98.7% | 98.4% | 98.3% | 85.9% | 39.7% | 81.8% | 85.4% | 121% | 87.8% | 78.8% | 86.5% | 138% | 91.6% | – |
| COc1cc(Oc2cc(-c3cccnc3)ccc2NC(=O)Nc2ccc(F)cc2F)cc(OC)c1OC | 99% | 97% | 112% | 96.4% | 99.1% | 94.8% | 94.6% | 100% | 96.9% | 113% | 96.6% | 105% | 91.5% | 97.5% | 107% | 110% | 105% | 92.6% | 110% | 111% |
| COc1ccc2c(c1)C(=O)/C(=C/c1ccc([N+](=O)[O-])s1)O2 | 7.22% (active) | 60% | 11.4% | 35.2% | -3.34% (active) | -86.4% (active) | 8.34% (active) | 28.1% | -64.7% (active) | 43.8% | 3.01% (active) | -46.3% (active) | -71.1% (active) | -63% (active) | -72.7% (active) | 5.53% (active) | -46.2% (active) | -0.975% (active) | -20.6% (active) | – |
| OCc1nnn(-c2ccccc2)c1CO | 112% | 114% | 118% | 110% | 116% | 101% | 110% | 105% | 159% | 113% | 132% | 122% | 107% | 104% | 105% | 115% | 116% | 124% | 110% | 96.7% |
| COc1ccc(OC)c(NC(=O)c2cc3oc4ccccc4c3cc2O)c1 | 87.4% | 90.7% | 101% | 72.4% | 100% | 90.6% | 88.4% | 93.1% | 88.8% | 106% | 86.4% | 69.7% | 100% | 143% | 87.9% | 92% | 90.3% | 92% | 95.7% | – |
| COc1ccccc1[C@H]1c2[nH]c3ccccc3c2C[C@H]2C(=O)N(CCCCCCC(=O)NO)CC(=O)N12 | 52.3% | 91.6% | 76.1% | 50.2% | 62.8% | 10.5% | 76.5% | 89.4% | 26.9% | 43.7% | 11.3% | -1.09% (active) | 66% | 65.5% | 94.3% | 71.9% | 40.2% | 26.5% | 36.3% | – |
